This passage reports activation results from PubChem BioAssay AID652017 (The Scripps Research Institute Molecular Screening Center, 2013).

Among all 370,000 compounds or so, about 3,800 (1%) were called active. This is one part of a sample in which actives are shown more often than they occur. Rule as the data show it: active = activation above about 7.8%; inactive = the rest.

This test in a line: SMARCA2 (BRM) function activators, primary screen, cell-based, luminescence, high throughput (AID 652017).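 Also: 0% = vehicle wells and 100% = reference activator wells.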 Conditions: MG213 cells, MMTV-luciferase reporter, dexamethasone, overnight; at 9.1 µM; stronger effect = higher value. (Reporter assays use an easily measured gene product as a stand-in for the process of interest.)
`CN(C(=O)CC1C(=O)NCCN1Cc1ccc2ccccc2c1)C1CCOCC1` (stereo not drawn): the activation is -1.84% (inactive). Take `Cc1c(C(=O)NCCCc2ccccc2)cccc1[N+](=O)[O-]`: the activation is 8.08% (active).

`CCOC(=O)c1nnn2c1nc(N1CCN(c3ccccc3)CC1)c1ccccc12`: the activation was -2.86% (inactive). Consider `CC(C)c1ccc(NC(=S)NC2CC3C=CC2C3)cc1` (stereo not drawn), for which the activation is 8.66% (active). As for `Cc1ccc(NC(=O)CN2CCC3(O)CCCCC3C2c2ccc3c(c2)OCO3)c(C)c1` (stereo not drawn), the figure is 0.08% (inactive); as for `CCOc1ccc(C(=O)Nc2nccs2)cc1[N+](=O)[O-]`, 5.63% (inactive); as for `Cc1ccc(-n2c(SCC(=O)Nc3ccc(S(=O)(=O)Nc4nccs4)cc3)nnc2-c2ccncc2)cc1`, -0.03% (inactive). On to `COc1ccc(C(CNC(=O)c2ccc(NS(=O)(=O)c3ccc(F)c(C)c3)cc2)N(C)C)cc1` (stereo not drawn), for which the activation is -1.05% (inactive). As for `C=CC(=O)OCCOCCOCCOCCOC(=O)C=C`, the figure is 13.1% (active). As for `O=C(c1cc(C2CCCCN2S(=O)(=O)c2ccccc2)on1)N1CCOCC1` (stereo not drawn), the activation is -0.23% (inactive). With `CN1C(=O)C2(OCCCO2)c2cc(Cl)ccc21`, the activation is -0.14% (inactive). For the compound `CC(CCN1CCC(C(O)(c2ccccc2)c2ccccc2)CC1)Oc1ccc([N+](=O)[O-])cc1Cl` (stereo not drawn), the activation was 5.01% (inactive). In the case of `COC(=O)C1CN(CCc2ccccc2)CCS(=O)(=O)N1Cc1ccc(F)cc1` (stereo not drawn), the activation is 0.54% (inactive). Take `CCCCCCOC(=O)NCC(O)c1ccccc1` (stereo not drawn): the activation was 11.2% (active). Take `CCCCCCCCNS(=O)(=O)/C=C/c1cc(C)ccc1CNC(=O)OC(C)(C)C`: the activation was -5.6% (inactive).

`CNC(=O)CN1C(=O)NC(c2ccccc2)(c2ccccc2)C1=O`: the activation is -2.01% (inactive).

Take `O=C(CSc1nnc(COc2ccccc2)n1Cc1ccco1)c1ccc2ccccc2c1`: the activation is -6.31% (inactive). On to `CN1CCC[C@@H]1CCO[C@](C)(c1ccccc1)c1ccc(Cl)cc1`, for which the activation was -5.64% (inactive). As for `Cc1ccc(-c2c[n+](=O)c3c(n2[O-])CCC3)cc1`, the figure is -3.37% (inactive); as for `COC(=O)[C@@]12CCCCC3=C1N(CCC3)C(=O)[C@H]2CC(=O)NCc1cccc2ccccc12`, -2.69% (inactive); as for `CC1(C(=O)NS(=O)(=O)C2CC2)CCCN(C(=O)CSc2ccccc2)C1` (stereo not drawn), 10.6% (active). `CCOc1ccccc1NC(=O)C12CC3CC(C1)CC(c1ccc(C)cc1)(C3)C2`: the activation is -1.92% (inactive). As for `CCc1c(C)nc2c(-c3ccccc3)c(C)nn2c1Nc1ccc(NC(C)=O)cc1`, the activation was -0.14% (inactive). As for `COC(=O)c1cccc(Cn2ccc3ccc(-c4ccc5ccn(C(=O)c6ccccc6C)c5c4)cc32)c1`, the activation is -2.21% (inactive). Consider `CC(=O)Nc1cccc(-c2cc(NC(C)=O)c3ncc(-c4ccccc4)n3c2)c1`, for which the activation is -12.2% (inactive). With `Oc1cccc2ccc(/C=C/c3ccc(Br)s3)nc12`, the activation is 10.9% (active). For the compound `Cc1ccc(NC(=O)c2cc3ccccc3o2)cc1`, the activation is 8.36% (active).

As for `Cc1nc(N=C(N)N)nc2c(C)cccc12`, the activation was 18.7% (active). As for `COc1ccc(COCC(O)CN2CCC(C(N)=O)CC2)cc1` (stereo not drawn), the figure is -2.59% (inactive). As for `CCCCCCCCN1C(=O)[C@@H](CC(=O)NCc2ccc(C)o2)C[C@@]2(C(=O)OC)C1=C[C@H](C(C)(C)C)O[C@@H]2C`, the figure is -5.88% (inactive).

Consider `CC(=O)Nc1ccc(S(=O)(=O)N2CCN(c3ccc([N+](=O)[O-])c(NCCN4CCOCC4)c3)CC2)cc1`, for which the activation was -2.48% (inactive). Consider `C#CCN([C@H](C(=O)OC)C(C)CC)S(=O)(=O)c1ccccc1Br` (stereo partly drawn), for which the activation was -1.68% (inactive). Take `CCCn1nc(C(=O)NNC(=O)CSCC(=O)Nc2cc(C)on2)c2ccccc2c1=O`: the activation was -2.41% (inactive).

Consider `CCC(=O)Nc1ccc2c(c1)C(=O)N(C)[C@@H]1CC[C@@H](CC(=O)NCCc3ccccc3)O[C@H]1CO2`, for which the activation was -2.13% (inactive).

As for `COc1cccc(/C=C/C(=O)Nc2ccc3c(c2)OCCO3)c1`, the activation was 5.29% (inactive).

Consider `C=CCn1c(SCC(=O)/C(C#N)=C(\C)N)nc2sc(C)c(C)c2c1=O`, for which the activation is -1.26% (inactive). Turning to `COCC(=O)N1CCCC(C(=O)c2ccc(C(F)(F)F)cc2)C1` (stereo not drawn), the activation is -2.48% (inactive). For the compound `CCOC(=O)[C@]12CCCC=C1N(Cc1ccc(OC)cc1)C(=O)[C@@H]2CC(=O)NCc1cccs1`, the activation is -2.09% (inactive). As for `S=C(NCCC1=CCCCC1)Nc1ccccc1`, the activation is 2.03% (inactive). With `CN1CCN(CCCNC(=O)c2ccc(/C=C3\Oc4ccccc4N(Cc4ccc(Cl)cc4)C3=O)cc2)CC1` the figure was 10.6% (active); with `Cc1ccc(S(=O)(=O)N2C[C@@H]3CCCC[C@@H]3[C@@H](C)[C@H]2c2cn(Cc3ccccc3)c3ccc(F)cc23)cc1`, -2.92% (inactive); with `CC1CCN(c2ccc(C(=O)O)cc2NS(=O)(=O)c2ccc(Br)s2)CC1`, 0.67% (inactive). For the compound `COc1cccc(-c2cnc(OC(C)(C)C)nc2OC(C)(C)C)c1`, the activation was -2.58% (inactive).
